Data as given in PubChem BioAssay (NCI).
Several values for one entry are separate records, joined by “and”; a condition that tells them apart may be missing. Equal values may be shown once. About 83,000 compounds went through this panel and 20% of them were active in at least one assay; those are over-represented in the sample as a whole.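 The endpoint reported here, percent growth, reads 100 for growth as untreated, 0 for no net growth and -100 for all cells dead.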 Values without a mark were called inactive. Activity calls are given as the source filed them. The calls were made as follows: active = growth percent below 10; inactive = the rest.

test system: NCI/ADR-RES ovarian; assay: NCI-60 one-dose screen, 48 h (100 = growth as untreated, 0 = no growth, -100 = all killed); settings: 10 µM unless noted

Compound | growth
Cc1ccc(Cl)cc1NC(=O)N/C(N)=N/c1nc2ccccc2s1 | -34.8% (active)
Nc1cc(-c2c[nH]c3ccc(Cl)cc23)nc2cc(-c3c[nH]c4ccccc34)nn12 | -3.2% (active)
COc1cc(CNC(=O)C[C@H](C)CCC=C(C)C)ccc1OCc1cn(-c2ccc(Cl)c(Cl)c2)nn1 | 36.5%
C[C@@H](Nc1c(C#N)cnc2ccc(-c3cnc4[nH]ncc4c3)cc12)c1ccccc1 | 17.7%
COc1ccc(C2=NN(C(=O)[C@H]3[C@@H](c4ccco4)c4sc(=O)[nH]c4S[C@@H]3C)C(c3ccc4ccccc4c3)C2)cc1 (stereo not given in full) | 26.7%
Cc1cc(C)c2[nH]c(=O)c(C(c3nnnn3Cc3ccc4c(c3)OCO4)N3CCN(C)CC3)cc2c1 (stereo not given) | 108%
COc1ccc(NC(=O)N/N=C/c2c[nH]c3ccccc23)cc1 | 15.3%
COc1ccc2[nH]c(O)c(N=NC(=O)c3ccc4nc(-c5ccc(Cl)cc5)[nH]c4c3)c2c1 | 116%
Cc1ccc(O)cc1Nc1nc(SCCN2CCOCC2)nc2c1cnn2CC(Cl)c1ccc(Br)cc1 (stereo not given) | 7.37% (active)
CCOc1ccccc1[C@H]1C(C(=O)c2ccc(Cl)cc2)C2(N[C@@H]1c1ccccc1)C(=O)Nc1ccc(Br)cc12 (stereo not given in full) | -46.7% (active)
CC1(C)CC(=O)C2=C(C1)OC(N)=C(c1nc3ccccc3[nH]1)C2c1ccc(Cl)cc1 (stereo not given) | 78% and 109%
COc1ccc(-c2cc(C(=O)N=Nc3c(O)[nH]c4ccc(Cl)cc34)c3ccccc3n2)cc1OC | 98.2%
COc1ccc2c(c1)c(-c1cc(N)n3nc(-c4c[nH]c5ccccc45)cc3n1)cn2C | -43.3% (active)
Cc1ccc2c(c1)nc(-c1ccccc1)n2CC(=O)N=Nc1c(O)[nH]c2ccc(Cl)cc12 | -73% (active)
CS(=O)(=O)Nc1cccc(-n2c(COc3ccc(OC(F)(F)F)cc3)nc3ccccc32)c1 | 88.2% and 107%
Oc1ccc(Cl)c(Nc2nc(SCCN3CCOCC3)nc3c2cnn3CC(Cl)c2ccc(Br)cc2)c1 (stereo not given) | 13.5%
COc1ccccc1NC(=O)N/N=C/c1c[nH]c2ccccc12 | -9.65% (active)
Nc1cccc(-n2c(COc3ccc(I)cc3)nc3ccccc32)c1 | 74.3% and 102%

Compound | growth
O=C1CCC(N2C(=O)c3cccc(NCCCCCC(=O)N4CCN(c5ccc6nc7c(nc6c5C(F)(F)F)C(=O)c5ncccc5C7=O)CC4)c3C2=O)C(=O)N1 (stereo not given) | 19.6%
OCCn1cc(-c2nc3ccc4[nH]ncc4c3c3c2CCCC3)cn1 | 76.8%
Cc1ccc(N=Nc2c(N)nn3c(-c4cc5cc(Br)ccc5oc4=O)ccnc23)cc1 | 29%
COc1ccc(C(=O)C[n+]2cccc3c4ccccc4ccc32)cc1 | 97.7%
CCCCCCCCCc1ccc(C(=O)Nc2cc(C)ccc2C(=O)OC)cc1 | 109%
Cc1nc(Nc2ccccn2)sc1C1=NNC(c2ccccc2F)C1 (stereo not given) | 20.9%
NS(=O)(=O)c1ccc(Nc2nc(N/N=C/c3cc(Br)c(O)c(Br)c3)nc(Nc3ccccc3)n2)cc1 | 98%
C=CC(=O)Nc1ccc(C(=O)/C=C/c2ccc(N(C)C)cc2)c(O)c1 | 15.3%
CCCCCCCCc1ccc(C(=O)Nc2cccc(O)c2)cc1 | 59%
Clc1ccc(-c2nc3c4c(-c5ccccc5)c(-c5ccccc5)n(Cc5ccccc5)c4ncn3n2)cc1 | 70.9%
Nc1nn2c(-c3cc4cc(Br)ccc4oc3=O)ccnc2c1N=Nc1ccc(S(N)(=O)=O)cc1 | 103%
Cc1ccc(C(=O)Nc2cc(-n3ccnc3)cc(C(F)(F)F)c2)cc1-n1cc(-c2cnc3cccnn23)nn1 | 115%
Cc1cccc(C)c1Nc1nnc(-c2c[nH]c3ccccc23)o1 | 94.9%
COc1cc(CNC(=O)C[C@H](C)CCC=C(C)C)ccc1OCc1cn(-c2cccc(C(F)(F)F)c2)nn1 | 44%
CC1=C(C(=O)OCc2ccccc2)C(c2ccc(N(C)C)cc2)n2c(nc3ccccc32)N1 (stereo not given) | 73.2%
CCc1ccc(SC2c3cc(OC)ccc3Oc3nc(N)c(C#N)c(N)c32)cc1 (stereo not given) | 0.784% (active)
CCCn1c(NC(=O)c2cccc(C(N)=O)c2)nc2cc(CN3CCCCC3)ccc21 | 114%
